Only some compounds are listed: those with a hit (about 1.6% of all), similar ones and a draw of the others.
KCNQ2 inh: KCNQ2 (rat) channel inhibition. O88943. CHO-K1 KCNQ2, FluxOR thallium flux, 20 min; active compounds read low. B-score at 10 µM. 310,000 compounds, 1.1% hits. AID 2156;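 active means fluorescence ratio B-score at most minus 3 library SDs, with starting brightness B-score within 2 library SDs, cut at about -5.5 in these data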
KCNQ2 pot: potentiators of rat KCNQ2 potassium channel. O88943. CHO-K1 KCNQ2, FluxOR thallium flux fluorescence; active compounds read high. B-score at 10 µM. 310,000 compounds, 0.54% hits;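 active means fluorescence ratio B-score at least 3 SD of library B-scores, with initial fluorescence B-score within 3 of them, cut at about 5.3 in these data; same plate scores as AID 2156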;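 further: B-score of peak minus minimum over baseline fluorescence ratio after K+ and Tl+ stimulus; positive B-score means potentiation of KCNQ2 with more thallium influx and brighter signal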
Active calls of the source: *.

Results for Cc1c(NC(=O)COC(=O)c2cc(-c3cccc4ccccc34)nc3ccccc23)c(=O)n(-c2ccccc2)n1C ?
KCNQ2 inh: inactive

What do the screens show for `CCOC(=O)C1=C(C)NC(=O)NC1c1ccc(-c2ccc(Cl)cc2)o1` (stereo not given)?
KCNQ2 inh: inactive; KCNQ2 pot: 0.05

Results for COc1ccc(-c2[nH]ncc2/C=N\NC(=O)c2ccc(Br)o2)cc1OC ?
KCNQ2 inh: inactive; KCNQ2 pot: 0.46

What do the screens show for `CC(CCCCC(=O)Nc1ccc(C(F)(F)F)cc1)NCCc1cnc[nH]1` (stereo not given)?
KCNQ2 inh: inactive

What do the screens show for `COc1ccc(/C=C/c2nc(-c3ccccc3O)n[nH]2)cc1OC`?
KCNQ2 inh: inactive; KCNQ2 pot: 10*

How did Nc1ccnc(=O)[nH]1 do in these assays?
KCNQ2 inh: inactive

How did CC(C)(C)OC(=O)NCc1n[nH]c(=S)n1C1CC1 do in these assays?
KCNQ2 inh: inactive; KCNQ2 pot: 1.6

What do the screens show for `COc1ccc(CCn2c(S)nc3ccccc3c2=O)cc1`?
KCNQ2 inh: inactive; KCNQ2 pot: 2.6

Results for CSc1ccccc1C(=O)N(C)C(c1ccccc1)c1ccccc1 ?
KCNQ2 inh: -5.7*; KCNQ2 pot: -5.7

How did Cc1sc(NC(=O)C2CSC3(C)CCC(=O)N23)nc1-c1ccccc1 (stereo not given) do in these assays?
KCNQ2 inh: -6.9*; KCNQ2 pot: -6.9

How did COc1ccc(/C=C/C(=O)c2ccc(O)cc2)cc1COc1ccc(F)cc1 do in these assays?
KCNQ2 inh: inactive

What do the screens show for `Oc1c(Cl)cc(CN2CCCCC2)c2cccnc12`?
KCNQ2 inh: inactive

Results for O=C(NCCCN1CCOCC1)c1ccccc1N1C(=O)[C@@H]2Cc3c([nH]c4ccccc34)C(c3ccc(F)cc3)N2C1=O (stereo not given in full) ?
KCNQ2 inh: -7.1*; KCNQ2 pot: -7.1

What do the screens show for `COC1(OC)C(/C=C/c2ccc(C)cc2)C(C#N)(C#N)C1(OC)OC` (stereo not given)?
KCNQ2 inh: -7.5*; KCNQ2 pot: -7.5

How did Cc1ccc(NC(=O)N(Cc2ccco2)C(C)c2ccco2)cc1C (stereo not given) do in these assays?
KCNQ2 inh: -5.9*; KCNQ2 pot: -5.9

What do the screens show for `Cc1cc(N2C(=O)CC(N3CCN(C(c4ccccc4)c4ccccc4)CC3)C2=O)no1` (stereo not given)?
KCNQ2 inh: inactive

What do the screens show for `CC1CCN(CC(=O)Nc2ccc(S(=O)(=O)N3CCCCC3)cc2)CC1`?
KCNQ2 inh: inactive; KCNQ2 pot: 0.02

What do the screens show for `S=c1[nH]nc(-c2cc(-c3ccccc3)n[nH]2)n1/N=C/C(Br)=C/c1ccccc1`?
KCNQ2 inh: inactive

Results for COc1ccc(CC(=S)NCCc2ccccc2)cc1 ?
KCNQ2 inh: -6*; KCNQ2 pot: -6

How did COC(=O)CNC(c1ccccc1)c1cc(Br)ccc1NC(=O)OCc1ccccc1 (stereo not given) do in these assays?
KCNQ2 inh: -7.4*; KCNQ2 pot: -7.4

How did Cc1ccc(CC(CC(=O)O)C(=O)NCc2ccccc2)cc1 (stereo not given) do in these assays?
KCNQ2 inh: inactive

How did Cc1ccc(NC(=O)NC2=N/C(=C(/C#N)C(=O)N3CCCC3)c3ccccc32)cc1 do in these assays?
KCNQ2 inh: -7*; KCNQ2 pot: -7

How did CCOc1ccc(NC(=O)CCCN2C(=O)C(c3ccccc3)Oc3cccnc32)cc1 (stereo not given) do in these assays?
KCNQ2 inh: inactive; KCNQ2 pot: 0.56

What do the screens show for `COC(=O)C(Cc1ccccc1)NC(=O)COc1ccc(C(C)(C)C)cc1` (stereo not given)?
KCNQ2 inh: -5.6*; KCNQ2 pot: -5.6

What do the screens show for `CC(CNC(=O)CN1C(=O)COc2ccc(S(=O)(=O)N3CCCCC3)cc21)c1ccccc1` (stereo not given)?
KCNQ2 inh: inactive; KCNQ2 pot: 4.7

Results for Cc1cccc(NC(=O)NNC(=O)COc2ccc3ccccc3c2)c1 ?
KCNQ2 inh: inactive

What do the screens show for `CCC1=Nc2cc(C(=O)N3CCCCC3)ccc2Sc2ccc(C)cc21`?
KCNQ2 inh: -5.9*; KCNQ2 pot: -5.9

Results for CC(C)(C)c1ccc(C(=O)CC(=O)c2cc(Cl)ccc2O)cc1 ?
KCNQ2 inh: inactive; KCNQ2 pot: 1.6

What do the screens show for `O=C(NCCN1CCCC1)c1ccc2c(=O)n(CCc3ccccc3)c(=O)[nH]c2c1`?
KCNQ2 inh: -6*; KCNQ2 pot: -6

How did CC(OC(=O)CCc1c[nH]c2ccccc12)C(=O)c1ccccc1 (stereo not given) do in these assays?
KCNQ2 inh: inactive

Results for OCc1ccc(O)c2ncccc12 ?
KCNQ2 inh: inactive

What do the screens show for `Cc1ccsc1C(=O)C1CCCN(Cc2cc(F)ccc2-n2cccn2)C1` (stereo not given)?
KCNQ2 inh: inactive

How did Cc1cccc(N2CCN(S(=O)(=O)c3c(C)[nH]c(C)c3C(=O)N3CCCCC3)CC2)c1C do in these assays?
KCNQ2 inh: -5.9*; KCNQ2 pot: -5.9

What do the screens show for `O=C1CC(c2ccccc2)=Nc2ccccc2N1Cc1ccccc1`?
KCNQ2 inh: -6.2*; KCNQ2 pot: -6.2

What do the screens show for `Oc1ccccc1C1=NN(c2ccccc2)C(c2ccc(F)cc2)C1` (stereo not given)?
KCNQ2 inh: inactive; KCNQ2 pot: 2.9

How did C=CCOc1ccc(C(=O)n2cc(C(=O)OC)c3ccccc32)cc1 do in these assays?
KCNQ2 inh: -6.2*; KCNQ2 pot: -6.2

Results for CC1(C(=O)c2ccccc2)C2c3c(ccc4ccccc34)OC(=O)C21C(=O)N1CCOCC1 (stereo not given) ?
KCNQ2 inh: -7.9*; KCNQ2 pot: -7.9

Results for Cc1ccc2c(c1)N(CC(=O)NC1CCC(C)CC1)C(=O)c1cccnc1O2 (stereo not given) ?
KCNQ2 inh: inactive; KCNQ2 pot: 0.02

What do the screens show for `Cc1cccc(-n2ccc(=O)c(C(=O)Nc3ccc(S(=O)(=O)Nc4nccc(C)n4)cc3)n2)c1`?
KCNQ2 inh: inactive

Results for N#Cc1nc(COc2ccccc2)oc1N1CCN(Cc2ccccc2)CC1 ?
KCNQ2 inh: -6.4*; KCNQ2 pot: -6.4

What do the screens show for `CC(C)(C)n1nnnc1C(c1cccnc1)N(Cc1ccccc1)Cc1ccco1` (stereo not given)?
KCNQ2 inh: inactive

How did Cc1cc(NCCCn2ccnc2)n2nc(C)c(-c3ccccc3)c2n1 do in these assays?
KCNQ2 inh: inactive

Results for CCOC(=O)N1CC=C2C(C#N)=C(N)C(C#N)(C#N)[C@H](c3cccs3)C2C1 (stereo not given in full) ?
KCNQ2 inh: inactive

What do the screens show for `C=CCn1c(SCC(=O)NCc2ccccc2)nnc1-c1ccccc1O`?
KCNQ2 inh: inactive

How did Cc1ccc(S(=O)(=O)N2CC=C(C(=O)NCc3ccc(F)cc3)CC2)cc1 do in these assays?
KCNQ2 inh: inactive; KCNQ2 pot: 0.02

What do the screens show for `CCn1c(=O)c(C(=O)Nc2ccccc2C)c(O)c2ccccc21`?
KCNQ2 inh: inactive

How did Cc1ccc(/C=C/C(=O)c2ccccc2O)cc1 do in these assays?
KCNQ2 inh: inactive

What do the screens show for `COc1ccc(OCC(O)CNC(C)c2ccccc2)cc1` (stereo not given)?
KCNQ2 inh: inactive; KCNQ2 pot: 0.41

Results for Fc1cccc(CO/N=C/c2c(-c3ccccc3)nc3ccc(Cl)cn23)c1 ?
KCNQ2 inh: -6.8*; KCNQ2 pot: -6.8

How did Cc1nc(N2CCC(C)CC2)c2c(C)c(C(=O)Nc3ccc(C)c(F)c3)sc2n1 do in these assays?
KCNQ2 inh: inactive

What do the screens show for `COCCC(=O)N1CCC(Oc2ccc(C(=O)NC3CCOC(C)(C)C3)cc2)CC1` (stereo not given)?
KCNQ2 inh: inactive; KCNQ2 pot: 0.79

What do the screens show for `Cc1cc(C(=O)Nc2ccc3[nH]ccc3c2)no1`?
KCNQ2 inh: inactive; KCNQ2 pot: 0.83

Compound activity deposited in PubChem BioAssay by Johns Hopkins Ion Channel Center.
